# Unmarked numbers belong to inactive results. Inconclusive results are not listed. Where a call stands in place of a potency, no number is given. Calls of active or inactive are those of the source. Unless noted, calls come from the whole dose curve; as a rule, active = well fitted curve in the direction sought with a large enough effect; inconclusive = small, poorly fitted or top-dose-only effect, or another doubt; inactive = no such curve, though single readings can be large; an effect the other way counts as inactive or inconclusive.
# What was measured:
# [1] = molecular target: Tyrosyl-DNA phosphodiesterase 1 (Homo sapiens) (UniProt Q9NUW8); test: Confirmation Assay for Inhibitors of Tyrosyl-DNA Phosphodiesterase (TDP1) (AID 489007); conditions: recombinant human TDP1 enzymatic activity, dose-response; note: potency is the fitted concentration of half-maximal effect; nearly all actives have a fitted effect of over 40% in size
# Tyrosyl-DNA phosphodiesterase 1 (Homo sapiens), sequence (Q9NUW8 whole entry, looked up): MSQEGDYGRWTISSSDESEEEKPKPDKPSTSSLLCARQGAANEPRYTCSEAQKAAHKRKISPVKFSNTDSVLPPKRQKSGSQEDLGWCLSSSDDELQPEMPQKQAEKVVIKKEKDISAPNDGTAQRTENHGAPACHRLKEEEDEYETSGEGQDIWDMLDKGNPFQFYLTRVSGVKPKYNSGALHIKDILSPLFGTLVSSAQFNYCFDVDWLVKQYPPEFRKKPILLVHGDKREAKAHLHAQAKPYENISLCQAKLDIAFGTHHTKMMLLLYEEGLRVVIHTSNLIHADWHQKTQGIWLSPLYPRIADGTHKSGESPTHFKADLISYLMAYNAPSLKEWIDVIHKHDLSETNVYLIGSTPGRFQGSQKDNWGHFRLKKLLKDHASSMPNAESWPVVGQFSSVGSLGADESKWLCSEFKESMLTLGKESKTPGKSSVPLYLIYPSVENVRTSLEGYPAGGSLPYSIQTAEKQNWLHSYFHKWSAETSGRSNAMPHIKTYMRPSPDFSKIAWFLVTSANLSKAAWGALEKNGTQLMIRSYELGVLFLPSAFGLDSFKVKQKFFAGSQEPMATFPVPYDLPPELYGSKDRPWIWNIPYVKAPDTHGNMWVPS
# Outline: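 Recombinant E. coli-expressed Tdp1 (1 nM final) was preincubated with compounds 15 min at room temperature, then reacted 5 min with 15 nM 5'-biotin/3'-phosphotyrosine-FITC DNA substrate; cleavage read as loss of AlphaScreen signal (10 ug/ml beads, 10 min).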
# [2] = molecular target: Rap guanine nucleotide exchange factor 3 (Homo sapiens) (UniProt O95398); test: Confirmatory qHTS for agonist of cAMP-regulated guanine nucleotide exchange factor 3 (EPAC1) (AID 1645881);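 note: EPAC1 catalysed release of BODIPY-GDP from Rap1B seen as fluorescence loss; nearly all actives have a fitted effect of over 75% in size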
# Rap guanine nucleotide exchange factor 3 (Homo sapiens), sequence (O95398 whole entry, looked up): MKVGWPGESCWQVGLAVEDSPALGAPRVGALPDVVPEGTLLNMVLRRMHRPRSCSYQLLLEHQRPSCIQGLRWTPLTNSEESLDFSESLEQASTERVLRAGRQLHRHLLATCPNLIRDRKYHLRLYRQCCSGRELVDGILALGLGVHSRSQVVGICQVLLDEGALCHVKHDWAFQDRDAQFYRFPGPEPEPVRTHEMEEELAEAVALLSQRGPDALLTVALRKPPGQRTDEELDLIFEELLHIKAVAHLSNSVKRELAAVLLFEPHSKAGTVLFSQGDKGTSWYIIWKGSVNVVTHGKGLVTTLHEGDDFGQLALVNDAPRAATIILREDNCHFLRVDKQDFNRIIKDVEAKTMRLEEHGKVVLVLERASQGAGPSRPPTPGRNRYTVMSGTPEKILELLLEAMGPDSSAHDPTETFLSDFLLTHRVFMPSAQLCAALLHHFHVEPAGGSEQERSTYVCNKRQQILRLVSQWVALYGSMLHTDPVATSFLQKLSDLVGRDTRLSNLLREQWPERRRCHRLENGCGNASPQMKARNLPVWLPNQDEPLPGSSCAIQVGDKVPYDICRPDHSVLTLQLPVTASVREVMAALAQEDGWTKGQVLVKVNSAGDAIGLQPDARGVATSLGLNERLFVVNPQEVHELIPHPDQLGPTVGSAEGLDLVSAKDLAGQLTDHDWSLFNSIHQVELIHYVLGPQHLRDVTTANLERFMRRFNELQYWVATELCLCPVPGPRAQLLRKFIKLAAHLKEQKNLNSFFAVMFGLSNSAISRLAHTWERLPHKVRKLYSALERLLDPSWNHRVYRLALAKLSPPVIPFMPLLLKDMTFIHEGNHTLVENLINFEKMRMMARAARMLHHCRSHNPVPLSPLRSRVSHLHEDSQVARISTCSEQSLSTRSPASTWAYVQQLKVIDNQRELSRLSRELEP
# [3] = molecular target: Rap guanine nucleotide exchange factor 4 (Homo sapiens) (UniProt Q8WZA2); test: Confirmatory qHTS for agonist of cAMP-regulated guanine nucleotide exchange factor 4 (EPAC2) (AID 1645884);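 note: nucleotide exchange releases bodipy-GDP from Rap1 and this lowers its fluorescence; nearly all actives have a fitted effect of over 65% in size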
# Rap guanine nucleotide exchange factor 4 (Homo sapiens), sequence (Q8WZA2 whole entry, looked up): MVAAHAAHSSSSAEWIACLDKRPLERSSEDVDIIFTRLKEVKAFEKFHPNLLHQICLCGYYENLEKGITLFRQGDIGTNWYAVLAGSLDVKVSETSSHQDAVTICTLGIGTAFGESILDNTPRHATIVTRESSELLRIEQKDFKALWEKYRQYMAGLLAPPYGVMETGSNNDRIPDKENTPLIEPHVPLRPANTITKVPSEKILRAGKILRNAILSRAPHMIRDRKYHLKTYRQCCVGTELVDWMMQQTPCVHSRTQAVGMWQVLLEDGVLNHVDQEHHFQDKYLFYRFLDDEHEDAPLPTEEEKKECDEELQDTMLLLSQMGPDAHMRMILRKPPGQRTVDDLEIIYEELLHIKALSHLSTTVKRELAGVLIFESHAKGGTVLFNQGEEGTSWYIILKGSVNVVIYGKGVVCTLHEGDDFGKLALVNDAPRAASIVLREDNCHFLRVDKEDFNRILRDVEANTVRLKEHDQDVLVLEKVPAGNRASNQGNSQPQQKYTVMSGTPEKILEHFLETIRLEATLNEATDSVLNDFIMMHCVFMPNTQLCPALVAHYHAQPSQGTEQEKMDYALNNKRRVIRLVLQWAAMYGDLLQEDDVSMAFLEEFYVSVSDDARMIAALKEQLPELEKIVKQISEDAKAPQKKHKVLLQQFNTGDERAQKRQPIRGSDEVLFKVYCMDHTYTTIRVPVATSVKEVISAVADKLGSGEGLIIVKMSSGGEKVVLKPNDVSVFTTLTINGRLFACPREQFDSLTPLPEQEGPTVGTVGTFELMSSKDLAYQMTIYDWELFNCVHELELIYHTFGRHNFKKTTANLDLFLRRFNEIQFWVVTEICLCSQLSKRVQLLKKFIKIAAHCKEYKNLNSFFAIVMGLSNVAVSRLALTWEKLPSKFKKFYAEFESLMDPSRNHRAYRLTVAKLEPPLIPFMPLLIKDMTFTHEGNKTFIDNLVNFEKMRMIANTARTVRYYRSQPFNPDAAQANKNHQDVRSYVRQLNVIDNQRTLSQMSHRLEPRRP
# [4] = molecular target: Rap guanine nucleotide exchange factor 4 (Homo sapiens) (UniProt Q8WZA2); test: Confirmatory qHTS for antagonist of cAMP-regulated guanine nucleotide exchange factor 4 (EPAC2) (AID 1645885); note: nearly all actives have a fitted effect of over 25% in size; note: potency is the fitted concentration of half-maximal effect
# [5] = molecular target: Rap guanine nucleotide exchange factor 3 (Homo sapiens) (UniProt O95398); test: Counterscreen qHTS for agonist of cAMP-regulated guanine nucleotide exchange factor 3 (EPAC1) (AID 1645889); note: nearly all actives have a fitted effect of over 40% in size
# Outline: (§1)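 Measured: fluorescence of BODIPY-GDP bound to Rap1B, which falls as exchange proceeds. Conditions include 50 uM competing GDP, 5 and 30 min reads, and a later cAMP challenge for antagonist detection.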
# [6] = molecular target: Rap guanine nucleotide exchange factor 3 (Homo sapiens) (UniProt O95398); test: Counterscreen qHTS for antagonist of cAMP-regulated guanine nucleotide exchange factor 3 (EPAC1) (AID 1645888);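 note: fluorescence loss as bound BODIPY-GDP is released from Rap1B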
# Outline: as §1
# [7] = molecular target: Glucocorticoid receptor (Homo sapiens) (UniProt P04150); test: GR-GFP Redistribution (AID 450;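 active = compounds whose dose series gives a full or clear partial fitted curve of increased nuclear translocation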; note: potency is the fitted concentration of half-maximal effect); conditions: U2OS GR-GFP nuclear translocation, laser cytometry, 2 h
# Glucocorticoid receptor (Homo sapiens), sequence (P04150 whole entry, looked up, the tested form may be a part): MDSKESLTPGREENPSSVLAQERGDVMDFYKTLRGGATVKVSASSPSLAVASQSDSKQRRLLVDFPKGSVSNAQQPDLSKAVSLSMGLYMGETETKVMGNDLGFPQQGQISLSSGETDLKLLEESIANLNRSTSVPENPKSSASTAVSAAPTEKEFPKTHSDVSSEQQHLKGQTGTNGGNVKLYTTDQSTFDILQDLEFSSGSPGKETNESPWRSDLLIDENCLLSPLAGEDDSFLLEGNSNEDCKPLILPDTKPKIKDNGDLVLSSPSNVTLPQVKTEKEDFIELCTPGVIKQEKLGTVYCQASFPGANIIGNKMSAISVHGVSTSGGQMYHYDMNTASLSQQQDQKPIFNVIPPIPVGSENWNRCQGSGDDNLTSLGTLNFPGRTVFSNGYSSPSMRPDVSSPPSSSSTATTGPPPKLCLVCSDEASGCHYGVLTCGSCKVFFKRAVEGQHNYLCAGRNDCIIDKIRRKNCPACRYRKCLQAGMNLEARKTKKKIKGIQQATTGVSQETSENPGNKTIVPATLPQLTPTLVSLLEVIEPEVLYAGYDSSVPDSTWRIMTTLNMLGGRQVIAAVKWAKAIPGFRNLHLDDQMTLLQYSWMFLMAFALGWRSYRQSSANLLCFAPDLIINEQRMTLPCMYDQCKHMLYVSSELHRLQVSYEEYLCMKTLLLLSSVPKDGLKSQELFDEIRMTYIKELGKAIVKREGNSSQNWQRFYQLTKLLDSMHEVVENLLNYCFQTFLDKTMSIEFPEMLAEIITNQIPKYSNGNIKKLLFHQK
# [8] = molecular target: Guanine nucleotide-binding protein G(i) subunit alpha-1 (Homo sapiens) (UniProt P63096); test: qHTS Assay for Inhibitors of RGS12 GoLoco Motif Activity (Green Fluorophore) (AID 879);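 note: negative values mean loss of peptide binding seen as reduced polarization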
# Outline: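 Fluorescence polarization assay: 50 nM Gαi1 with 10 nM FITC-labeled RGS12 GoLoco peptide in 10 mM Tris pH 7.5, 150 mM NaCl, 0.1 mM GDP, 0.05% NP40, 10 min at room temperature with compound.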
# [9] = molecular target: Muscarinic acetylcholine receptor M1 (Rattus norvegicus) (UniProt P08482); test: qHTS Assay for Antagonists of Acetylcholine Muscarinic M1 Receptor: Kinetic Measurement of Intracellular Calcium Response (AID 943);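 note: Fluo-4 calcium signal as peak divided by basal fluorescence over 4 min; nearly all actives have a fitted effect of over 75% in size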
# Outline: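 CHO cells stably expressing rat M1 were loaded with no-wash Fluo-4 dye for 1 h at 37C, pre-incubated 10 min with compound, then challenged with EC80 carbachol (100 nM final); kinetic calcium read 4 min, peak/basal ratio.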
# [10] = molecular target: Pyruvate kinase (Leishmania mexicana) (UniProt Q27686); test: qHTS Validation Assay for Inhibitors of Leishmania Mexicana Pyruvate Kinase (AID 945)
# Pyruvate kinase (Leishmania mexicana), sequence (Q27686 2-499 E452W): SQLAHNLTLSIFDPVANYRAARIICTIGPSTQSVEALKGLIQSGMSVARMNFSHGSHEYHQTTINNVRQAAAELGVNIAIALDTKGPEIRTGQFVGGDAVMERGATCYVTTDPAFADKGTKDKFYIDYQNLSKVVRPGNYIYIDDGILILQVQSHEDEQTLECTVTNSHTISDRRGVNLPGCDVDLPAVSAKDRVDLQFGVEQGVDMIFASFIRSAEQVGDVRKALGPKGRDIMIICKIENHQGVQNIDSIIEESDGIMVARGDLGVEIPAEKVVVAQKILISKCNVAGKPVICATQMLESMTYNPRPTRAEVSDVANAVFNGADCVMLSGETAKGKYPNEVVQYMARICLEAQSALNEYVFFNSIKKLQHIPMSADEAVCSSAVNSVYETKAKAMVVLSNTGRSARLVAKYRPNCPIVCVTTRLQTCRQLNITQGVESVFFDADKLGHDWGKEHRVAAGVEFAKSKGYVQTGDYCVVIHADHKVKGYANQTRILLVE
# Outline: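 Substrate mix (0.5 mM PEP, 0.1 mM ADP, 7 mM MgCl2, 50 mM KCl, pH 7.2 imidazole) received compound by pin tool, then 0.2 nM LmPYK E451W. After 1 h at room temperature, PKLight was added and luminescence measured.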
# [11] = molecular target: Pyruvate kinase PKM (Homo sapiens) (UniProt P14618); test: qHTS Assay for Activators of Human Muscle Pyruvate Kinase (AID 954; active = well fitted curve in the direction sought with a large enough effect, not every such curve was filed as active)
# Outline: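 Reaction: 0.1 nM purified PKM2 with 0.5 mM phosphoenolpyruvate and 0.1 mM ADP, room temperature, 1 h. Readout: luciferase-based ATP luminescence after stop reagent. Activators judged against a 0.3 nM enzyme column.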
# [12] = molecular target: Alpha-galactosidase A (Homo sapiens) (UniProt P06280); test: Counterscreen for Glucocerebrosidase Inhibitors: qHTS Assay for Human alpha-Galactosidase at pH 4.5 (AID 992)
# Outline: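 Concentration-response curves (0.7 nM to 77 uM final) were modeled with the Hill equation to give AC50. Reactions: 2 nM enzyme, 80 uM fluorogenic alpha-galactoside, pH 4.5 citric acid buffer, 20 min, room temperature.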
# [13] = molecular target: alpha-glucosidase (Oryza sativa, rice) (UniProt Q653V4); test: Counterscreen for Glucocerebrosidase Inhibitors: qHTS Assay for Rice alpha-Glucosidase at pH 5.0 (AID 997)
# Outline: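 Rice alpha-glucosidase (4 nM final) with 400 uM 4-methylumbelliferyl-alpha-D-glucopyranoside in citrate buffer pH 5.0, 20 min at room temperature, stopped at pH 10; fluorescence 365/440 nm, compounds 0.7 nM–77 uM, AC50 from Hill fits.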
# [14] = molecular target: DNA dC->dU-editing enzyme APOBEC-3G (Homo sapiens) (UniProt Q9HC16); test: qHTS for inhibitors of Vif-A3G interactions: Validation (AID 588379)
# DNA dC->dU-editing enzyme APOBEC-3G (Homo sapiens), sequence (Q9HC16 whole entry, looked up): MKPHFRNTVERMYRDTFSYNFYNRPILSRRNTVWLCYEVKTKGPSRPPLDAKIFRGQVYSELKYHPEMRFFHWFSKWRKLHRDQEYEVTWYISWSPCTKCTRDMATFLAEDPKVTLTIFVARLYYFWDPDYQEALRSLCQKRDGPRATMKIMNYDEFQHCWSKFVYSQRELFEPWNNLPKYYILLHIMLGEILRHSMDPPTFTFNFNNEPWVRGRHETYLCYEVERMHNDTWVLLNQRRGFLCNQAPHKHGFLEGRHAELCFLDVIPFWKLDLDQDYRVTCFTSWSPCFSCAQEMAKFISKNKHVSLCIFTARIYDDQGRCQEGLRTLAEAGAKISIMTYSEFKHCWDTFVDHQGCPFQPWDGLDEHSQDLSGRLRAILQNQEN
# Outline: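 HeLa cells stably expressing Vif and A3G-eYFP, 700 cells/well, incubated overnight at 37 deg C, then exposed to compound overnight at 37 deg C. Inhibition of Vif-mediated degradation read as increased yellow fluorescence (Ex 488/Em 500-530) by laser-scanning cytometry.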
# [15] = qHTS Assay for Identification of Small Molecule Agonists for Hypoxia Response Element Signaling Pathway (AID 914; active = well fitted activation curve with a large enough effect in the signal ratio, with a control signal flat, not every such curve was filed as active; the % refers to the signal ratio; note: potency is the fitted concentration of half-maximal effect); conditions: ME-180 HRE-bla reporter, beta-lactamase ratio, CoCl2, 17 h; activation: active compounds read high
# Outline: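 Read-out: CCF4 FRET ratio of 460nm to 530nm emission (excitation 405nm) after 2.5 hours at room temperature, taken from HRE-bla ME-180 cells that had been exposed to compound and EC50 CoCl2 for 17 hours.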
# [16] = AP1 Signaling Pathway (AID 357; active = well fitted curve in either direction with a large enough effect, not every such curve was filed as active)
# Outline: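 ME-180 cells with beta-lactamase reporter under AP-1 response element, stimulated with EC50 EGF; compounds tested in titration series, 5 h at 37 °C. CCF4 substrate added 2.5 h at room temperature; 460/530 nm emission ratio gave %activity and AC50.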
# [17] = NFAT Signaling Pathway (AID 444; active = well fitted curve in either direction with a large enough effect, not every such curve was filed as active;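 note: carbachol stimulus at about its EC50 of 1 µM final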); conditions: Jurkat NFAT-bla M1, carbachol, beta-lactamase ratio, 5 h; at 7.69 µM (top of the series)
# Outline: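 Jurkat cells carrying an NFAT-driven β-lactamase reporter and co-transfected muscarinic M1 receptor were treated with compound plus carbachol (1 uM final, an EC50 level) for 5 h at 37 °C. CCF4 loading followed for 1 h at RT; 460/530 nm ratio gave %activity.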
# [18] = Stat Signaling Pathway (AID 446; active = well fitted curve in either direction with a large enough effect, not every such curve was filed as active;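 note: ME-180 cervical cancer cells given 40 pM IL-6 alongside compound; SIE-controlled beta-lactamase reporter measured as 460/530 nm FRET emission ratio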)
# Outline: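 Screening format detects activators and inhibitors alike: ME-180 SIE-bla cells stimulated at 40 pM IL-6 for 5 hrs with compound, then dual-emission beta-lactamase read at 405 nm excitation.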
# [19] = molecular target: Glucocorticoid receptor (Homo sapiens) (UniProt P04150); test: GR-EFC Redistribution (AID 451; calls by dose curve; note: potency is the fitted concentration of half-maximal effect); conditions: CHO-K1 GR-EFC translocation, beta-gal luminescence, 2 h
# Outline: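 CHO-K1 cells stably expressing nuclear-localized β-gal enzyme acceptor and GR fused C-terminally to the enzyme donor fragment; ligand-driven nuclear translocation restores β-gal by complementation. Compounds titrated up to 46 uM final, 2 h at 37 °C; luminescence read.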
# [20] = molecular target: Mitogen-activated protein kinase 10 (Mus musculus) (UniProt Q61831); test: JNK3 AlphaScreen Assay (AID 530; active = well fitted curve in either direction with a large enough effect, not every such curve was filed as active;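 note: kinase came from lysate of stimulated human HepG2 cells; signal reports phosphorylation of biotinylated GST-cJun 1-79 at Ser73 with 10 µM ATP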)
# Outline: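 JNK3 came from HepG2 lysates pre-activated with IL-1beta and TNF-alpha and phosphorylated biotinylated GST-cJun (1-79) at 10 uM ATP, pH 7.6, room temperature. Compounds were titrated. AlphaScreen signal used anti-phospho-cJun (Ser73) antibody.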
# [21] = molecular target: 3',5'-cyclic-AMP phosphodiesterase 4B (Homo sapiens) (UniProt Q07343); test: qHTS Assay for Inhibitors of PDE-IV (AID 607; active = well fitted activation curve with a large enough effect in the main read-out, with a control signal flat, not every such curve was filed as active)
# 3',5'-cyclic-AMP phosphodiesterase 4B (Homo sapiens), sequence (Q07343 whole entry, looked up): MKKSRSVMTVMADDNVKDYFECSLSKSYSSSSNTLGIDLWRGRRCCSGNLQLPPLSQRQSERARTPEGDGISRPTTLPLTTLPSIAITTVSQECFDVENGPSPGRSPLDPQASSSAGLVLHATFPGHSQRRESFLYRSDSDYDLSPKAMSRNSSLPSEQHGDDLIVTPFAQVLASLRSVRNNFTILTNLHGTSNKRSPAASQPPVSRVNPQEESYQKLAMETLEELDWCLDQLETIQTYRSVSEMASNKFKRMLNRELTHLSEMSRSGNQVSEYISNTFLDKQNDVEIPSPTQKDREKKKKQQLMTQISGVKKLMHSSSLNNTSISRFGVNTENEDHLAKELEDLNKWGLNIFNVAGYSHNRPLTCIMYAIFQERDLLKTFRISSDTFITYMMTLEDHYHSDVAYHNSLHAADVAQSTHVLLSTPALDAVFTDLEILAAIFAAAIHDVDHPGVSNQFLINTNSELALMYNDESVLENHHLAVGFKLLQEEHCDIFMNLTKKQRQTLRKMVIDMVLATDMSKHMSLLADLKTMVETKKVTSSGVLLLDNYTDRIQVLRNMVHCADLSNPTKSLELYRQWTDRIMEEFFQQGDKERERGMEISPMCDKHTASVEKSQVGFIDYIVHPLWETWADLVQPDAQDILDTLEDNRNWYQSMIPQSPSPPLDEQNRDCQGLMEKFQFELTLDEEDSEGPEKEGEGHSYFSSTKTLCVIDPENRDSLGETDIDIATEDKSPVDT
# Outline: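 The readout is membrane depolarisation from a cAMP-sensing CNG channel, detected with a potential dye at ex 535/em 590. Cells were HEK293-derived (endogenous PDE-IV) at 1000 cells/well, titrated up to 22.9 uM final.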
smiles,measurement,setting,value
NC(=O)c1ccc(N=Cc2c(O)n(Cc3ccco3)c(=O)[nH]c2=O)cc1,Potency,[1],14.1 µM (active)
same,Potency,[2],inactive
same,Potency,[3],inactive
same,Potency,[4],inactive
O=[N+]([O-])c1ccc(N(CCO)CCO)c2c1no[n+]2[O-],Potency,[2],inactive
same,Potency,[3],inactive
same,Potency,[5],inactive
COc1ccc(CN2C(=O)NC(=O)/C(=C\c3ccco3)C2=O)cc1,Potency,[2],inactive
same,Potency,[3],inactive
same,Potency,[4],inactive
same,outcome,[6],inactive
COc1cc(-n2c(=S)[nH]c3ccc(C)cc3c2=O)c(Cl)cc1Cl,Potency,[2],inactive
same,activation,[3],"8.75% [at 17.1 µM, percent relative to cAMP agonist control]"
same,"activity change, negative = inhibition",[4],-17.7% [at 12.7 µM]
same,"activity change, negative = inhibition",[6],-20.5% [at 30.8 µM]
same,activation,[5],24.2% [at 30.8 µM]
COc1ccc(C2C=C(C)Oc3c2c(=O)oc2ccccc32)cc1OC (centres undefined),Potency,[2],inactive
same,Potency,[4],30.1 µM (active)
O=C1NC(=O)N(Cc2ccccc2)C(=O)/C1=C\c1ccco1,Potency,[2],inactive
same,activation,[3],"4.68% [at 17.1 µM, percent relative to cAMP agonist control]"
same,"activity change, negative = inhibition",[4],4.49% [at 12.7 µM]
same,"activity change, negative = inhibition",[6],0.623% [at 30.8 µM]
COc1cccc(C(c2nnnn2C2CCCCC2)N2CCC3(CC2)C(=O)NCN3c2ccccc2)c1OC (centres undefined),Potency,[2],inactive
same,Potency,[3],inactive
same,outcome,[6],inactive
NS(=O)(=O)c1ccc(-c2ccc(C=C3C(=O)NC(=O)NC3=O)o2)cc1,Potency,[2],inactive
same,Potency,[3],inactive
same,Potency,[4],inactive
same,outcome,[6],inactive
same,Potency,[5],inactive
CCCCCCC(C)(C)c1ccc([C@@H]2C[C@H](O)CC[C@@H]2CCCO)c(O)c1,Potency,[7],> 46 µM
same,outcome,[8],inactive
same,Potency,[9],inactive
same,Potency,[10],inactive
same,outcome,[11],inactive
same,outcome,[12],inactive
same,outcome,[13],inactive
same,outcome,[14],inactive
same,Potency,[2],inactive
same,Potency,[3],inactive
same,Potency,[4],35 µM (active)
Nc1c(C(=O)NCc2ccco2)c2nc3ccccc3nc2n1Cc1ccc(F)cc1,Potency,[7],> 20.6 µM
same,Potency,[15],7.94 µM (active)
same,Potency,[2],inactive
same,Potency,[3],inactive
same,Potency,[4],inactive
same,outcome,[6],inactive
Cn1cccc1/C=C1/C(=O)NC(=O)N(Cc2ccccc2)C1=O,Potency,[2],inactive
same,Potency,[3],inactive
same,Potency,[4],inactive
same,outcome,[6],inactive
same,Potency,[5],inactive
COc1cccc(C(c2nnnn2Cc2ccccc2)N2CCC(n3c(=O)[nH]c4ccccc43)CC2)c1OC (centres undefined),Potency,[2],inactive
same,Potency,[3],inactive
same,outcome,[6],inactive
CCCCC/C(=N/O)c1c(C)[nH]c2ccccc12,Potency,[2],inactive
same,Potency,[3],inactive
same,Potency,[4],inactive
same,outcome,[6],inactive
same,Potency,[5],inactive
CC(c1ccccc1)(c1ccccc1)c1ccncc1,Potency,[2],inactive
same,activation,[3],"0% [at 17.1 µM, percent relative to cAMP agonist control]"
same,"activity change, negative = inhibition",[4],-28.4% [at 12.7 µM]
same,"activity change, negative = inhibition",[6],-6.49% [at 30.8 µM]
CN1CCN2c3ccc(N)cc3CC3(C(=O)NC(=O)NC3=O)C2C1 (centres undefined),Potency,[1],14.1 µM (active)
same,Potency,[2],inactive
same,Potency,[4],inactive
same,outcome,[6],inactive
same,Potency,[5],inactive
CCOC(=O)[C@]12Cc3cc(OC)ccc3[C@H]1N(C1CCCCC1)C(=O)c1ccccc12,Potency,[2],inactive
same,Potency,[3],inactive
same,outcome,[6],inactive
same,Potency,[5],inactive
CCOC(=O)[C@]12Cc3cc(Cl)ccc3[C@H]1N(C(C)C)C(=O)c1ccccc12,Potency,[2],inactive
same,Potency,[3],inactive
same,Potency,[4],21.3 µM (active)
same,outcome,[6],inactive
O=C1NC(=S)NC(=O)C1=Cc1cccc2cc3ccccc3cc12,outcome,[16],inactive
same,"activity change, negative = inhibition",[17],-8.51%
same,outcome,[18],inactive
same,Potency,[7],> 46 µM
same,Potency,[19],> 9.22 µM
same,"activity change, negative = inhibition",[20],-7.37% [at 11.4 µM]
same,Potency,[21],inactive
same,Potency,[2],inactive
same,Potency,[3],inactive
same,outcome,[6],inactive
COc1ccc(-n2nnnc2C(c2cccs2)N2CCC(n3c(=O)[nH]c4ccccc43)CC2)cc1 (centres undefined),Potency,[2],inactive
same,Potency,[4],inactive
same,outcome,[6],inactive
CCC(C)c1ccc(N2C(=O)NC(=O)/C(=C/c3cccn3CCOc3ccc(C)cc3)C2=O)cc1 (centres undefined),Potency,[2],inactive
same,Potency,[3],inactive
same,Potency,[4],inactive
same,Potency,[5],inactive
CCOC(=O)[C@]12Cc3cc(Cl)ccc3[C@H]1N(CC(=O)OC)C(=O)c1ccccc12,Potency,[2],inactive
same,Potency,[3],inactive
same,Potency,[5],inactive
Cn1ncnc2c(=O)n(C)c(=O)nc1-2,Potency,[2],inactive
same,Potency,[3],inactive
same,Potency,[4],inactive
same,outcome,[6],inactive
same,Potency,[5],inactive
O=C1NC(=O)N(Cc2ccc(F)cc2)C(=O)/C1=C\C=C\c1ccco1,Potency,[2],inactive
same,activation,[3],"3.22% [at 17.1 µM, percent relative to cAMP agonist control]"
same,"activity change, negative = inhibition",[4],-5.04% [at 12.7 µM]
same,"activity change, negative = inhibition",[6],6.52% [at 30.8 µM]
O=C1NC(=O)N(Cc2ccc(F)cc2)C(=O)/C1=C\c1ccoc1,Potency,[2],inactive
same,Potency,[4],inactive
same,outcome,[6],inactive
c1ccc(C(c2ccccc2)c2cccnc2)cc1,Potency,[2],inactive
same,outcome,[6],inactive
same,Potency,[5],inactive
O=C(c1cc(-c2ccc(Cl)cc2)n(-c2ccc(Cl)cc2Cl)n1)N1CCOCC1,Potency,[2],inactive
same,Potency,[4],inactive
